Assay results taken from PubChem BioAssay (NCATS).
Several values for one entry are separate records, joined by “and”; a condition that tells them apart may be missing. Equal entries are not always repeated. Inconclusive results are not listed. Activity calls are given as the source filed them. Unless noted, the call rests on the fitted dose curve; in most records, active means well fitted curve in the direction sought with a large enough effect; inconclusive means small, poorly fitted or top-dose-only effect, or another doubt; inactive means no such curve, though single readings can be large; an effect the other way counts as inactive or inconclusive.

Tests used:
[1] = MultiTox-Fluor Cytotoxicity Assay - LYMP1-001 - Dead Cells (AID 946); conditions: LYMP1-001 lymphoblastoid cells, dead-cell protease fluorescence; series mostly up to 92.2 µM
Method in brief: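 Cytotoxicity as increased dead-cell protease fluorescence (bis-AAF-R110, 485/520 nm), read 60 min after MultiTox-Fluor reagent. Human lymphoblastoid line exposed 16 h; Hill-fitted AC50, with DMSO as 0% and 15 uM tetraoctylammonium bromide as 100%.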

[2] = MultiTox-Fluor Cytotoxicity Assay - LYMP1-001 - Live Cells (AID 947); conditions: LYMP1-001 lymphoblastoid cells, live-cell protease fluorescence viability; series mostly up to 92.2 µM;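 further: 0% = DMSO only and full inhibition = tetraoctylammonium bromide control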
[3] = Cell Viability - LYMP1-002 - Assay at 16 hr (AID 948); conditions: LYMP1-002 lymphoblastoid cell viability; series mostly up to 92.2 µM;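 further: 0% = DMSO alone and full effect = 92 µM tetraoctylammonium bromide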
Method in brief: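 LYMP1-002 human lymphoblastoid cells, 2500/well; 5 hr 37 C; cpd 16 hr 37 C; CellTiter-Glo 30 min RT; luminescence (ATP). Concentration-response, Hill-fit AC50. Pos ctrl tetraoctylammonium bromide.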

[4] = MultiTox-Fluor Cytotoxicity Assay - LYMP1-002 - Live Cells (AID 955); conditions: LYMP1-002 lymphoblastoid live-cell protease fluorescence viability; series mostly up to 46.1 µM; further: on the % scale 0 is the no-effect control and ±100 the full control effect
Method in brief: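 LYMP1-002 lymphoblastoid cells; 2500 cells/well; 16 hr compound exposure, 37 C; MultiTox-Fluor reagent 60 min RT; live-cell fluorescence Ex/Em=405/510; qHTS concentration-response, Hill-equation AC50; tetraoctylammonium bromide positive control.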

[5] = MultiTox-Fluor Cytotoxicity Assay - LYMP1-002 - Dead Cells (AID 960); conditions: LYMP1-002 lymphoblastoid cells, dead-cell protease fluorescence; series mostly up to 46.1 µM; further: nearly all actives have a fitted effect of over 60% in size
Method in brief: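 Readout: fluorescence at 485/520 from cell-impermeant bis-AAF-R110 cleaved by proteases leaking from damaged cells. LYMP1-002 lymphoblastoid line, 16 hr compound treatment at 37 C, concentration-response in qHTS format; Hill-equation AC50 values.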

[6] = MultiTox-Fluor Cytotoxicity Assay - LYMP1-003 - Dead Cells (AID 961); conditions: LYMP1-003 lymphoblastoid cells, dead-cell protease fluorescence; series mostly up to 92.2 µM; further: nearly all actives have a fitted effect of over 70% in size
Method in brief: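 Dead-cell protease release, detected as bis-AAF-R110 fluorescence at 485/520 nm, was measured in LYMP1-003 cells after 16 h compound treatment at 37 C. AC50 values came from Hill-modeled qHTS curves normalized to DMSO (0%) and 15 uM tetraoctylammonium bromide (100%).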

[7] = MultiTox-Fluor Cytotoxicity Assay - LYMP1-003 - Live Cells (AID 962); conditions: LYMP1-003 lymphoblastoid cells, MultiTox-Fluor live-cell protease fluorescence; series mostly up to 92.2 µM;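 further: 0% = DMSO only and full loss = 92 µM tetraoctylammonium bromide; cytotoxic hits lower the live-cell protease signal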
Method in brief: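 Readout: live-cell fluorescence (Ex/Em=405/510) from GF-AFC cleavage after 60 min MultiTox-Fluor reagent at room temperature. Lymphoblastoid LYMP1-003 cells, 16 hr compound treatment, 37 C. Concentration-response fitted to standard Hill equation for AC50.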

[8] = Cell Viability - LYMP1-003 - Assay at 24 hr (AID 963); conditions: LYMP1-003 lymphoblastoid cell viability; series mostly up to 92.2 µM;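 further: plate controls were DMSO only for no effect and tetraoctylammonium bromide positive control for full effect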
Method in brief: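 CellTiter-Glo luminescence (intracellular ATP) read after 24 hr, 37 C compound exposure of 2500 LYMP1-003 human lymphoblastoid cells/well in complete medium; qHTS concentration series; AC50 via standard Hill equation.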

[9] = Cell Viability - LYMP2-003 (AID 965); conditions: LYMP2-003 lymphoblastoid cell viability; series mostly up to 92.2 µM;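 further: cells exposed to compounds for 24 h before reading; 0% = DMSO only and full effect = 92 µM tetraoctylammonium bromide; nearly all actives have a fitted effect of over 50% in size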
Method in brief: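 CellTiter-Glo luminescence (cellular ATP) after 24 h compound exposure at 37 C in complete medium; 2500 cells/well, 5 h settling beforehand. Concentration-response fitted to standard Hill equation for AC50. Tetraoctylammonium bromide served as positive control.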

[10] = Cell Viability - LYMP2-004 (AID 966); conditions: LYMP2-004 lymphoblastoid cell viability, qHTS; series mostly up to 92.2 µM;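 further: plate controls were DMSO only for no effect and tetraoctylammonium bromide control for full effect; nearly all actives have a fitted effect of over 65% in size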
Method in brief: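 Luminescent ATP read-out (CellTiter-Glo, 30 min RT) after 24 hr compound exposure at 37 C; 2500 lymphoblastoid cells/well, complete medium. Decrease in ATP = cytotoxicity; AC50 from standard Hill model.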

[11] = Cell Viability - LYMP2-005 (AID 967); conditions: LYMP2-005 lymphoblastoid cell viability; series mostly up to 92.2 µM;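 further: plate controls were DMSO only for no effect and 92 µM tetraoctylammonium bromide control for full effect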
Method in brief: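 Steps: seed 2500 LYMP2-005 cells/well, incubate 5 h at 37 C, add compound, incubate 24 h at 37 C, add CellTiter-Glo, wait 30 min at RT, read luminescence. Concentration-response data fitted to Hill equation for AC50.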

[12] = Cell Viability - LYMP2-009 (AID 968); conditions: LYMP2-009 lymphoblastoid cell viability; series mostly up to 92.2 µM;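 further: 0% = DMSO alone and the full-kill end = tetraoctylammonium bromide at 92 µM; nearly all actives have a fitted effect of over 55% in size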
[13] = Cell Viability - LYMP2-011 (AID 969); conditions: LYMP2-011 lymphoblastoid cells viability; series mostly up to 92.2 µM;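 further: cells exposed to compound for 24 hours; 0% = DMSO only and full inhibition = 92 µM tetraoctylammonium bromide; nearly all actives have a fitted effect of over 60% in size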
Method in brief: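 Luminescent ATP read-out (CellTiter-Glo, 30 min RT) after 24 hr compound exposure at 37 C in human lymphoblastoid cells, 2500 cells/well. Decreasing ATP indicates cytotoxicity; AC50 from standard Hill fit.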

[14] = Cell Viability - LYMP2-013 (AID 970); conditions: LYMP2-013 lymphoblastoid cells viability; series mostly up to 92.2 µM;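 further: 0% = DMSO only and full inhibition = tetraoctylammonium bromide control; nearly all actives have a fitted effect of over 55% in size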
Method in brief: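 CellTiter-Glo luminescence (cellular ATP) read after 30 min at RT. Cells: human lymphoblastoid line, 2500/well, 24 hr compound exposure at 37 C. Tetraoctylammonium bromide positive control; AC50 via standard Hill fit of qHTS titrations.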

[15] = Cell Viability - LYMP2-015 (AID 971); conditions: LYMP2-015 lymphoblastoid cell viability; series mostly up to 92.2 µM;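 further: 0% = DMSO only and full effect = 92 µM tetraoctylammonium bromide; nearly all actives have a fitted effect of over 55% in size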
Method in brief: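 qHTS cytotoxicity: 2500 cells/well, 5 hr 37 C, compound 24 hr 37 C, CellTiter-Glo 30 min RT, luminescence. Loss of ATP = toxicity; AC50 via standard Hill fit.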

[16] = Cell Viability - LYMP2-017 (AID 972); conditions: LYMP2-017 lymphoblastoid cell viability; series mostly up to 92.2 µM;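 further: cells exposed to compound for 24 hours at 37 °C; on the % scale 0 is the no-effect control and ±100 the full control effect; nearly all actives have a fitted effect of over 55% in size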
Method in brief: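 Luminescent ATP read-out (CellTiter-Glo, 30 min RT) reports viable cell number. Cells: human lymphoblastoid line, 2500 per well, 5 hr preincubation, 24 hr compound exposure at 37 C. AC50 is derived from qHTS concentration-response data using the standard Hill model.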

[17] = Cell Viability - LYMP2-019 (AID 973); conditions: LYMP2-019 lymphoblastoid cell line viability; series mostly up to 92.2 µM
Method in brief: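 qHTS, 1536-well; 2500 cells/well; 5 hr pre-incubation, 24 hr compound exposure, 37 C; CellTiter-Glo added, 30 min RT; luminescence read; AC50 via standard Hill equation.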

[18] = qHTS assay for small molecule agonists of the antioxidant response element (ARE) signaling pathway measured by Nrf2-dependant transcriptional activity (AID 720636; active means well fitted curve in the direction sought with a large enough effect in the repeat runs; an effect the other way counts as inactive or inconclusive; further: % of control where 0% means no effect); conditions: ARE-luc HepG2, Nrf2 luciferase reporter, 16 h; series mostly up to 92.4 µM
Method in brief: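 ARE-luc HepG2 cells carrying an Nrf2-responsive luciferase reporter, in medium with 1% dialyzed FBS, exposed to compound for 16 hr at 37 C, 5% CO2. Luminescence read 30 min after ONE-Glo addition.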

[19] = qHTS assay for small molecule antagonists of the retinoid-related orphan receptor gamma (ROR-gamma) signaling pathway - cell viability counter screen (AID 720652; active means well fitted curve in the direction sought with a large enough effect in the repeat runs; an effect the other way counts as inactive or inconclusive;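 further: CHO reporter cells with doxycycline-induced ROR-gamma expression; compound exposure lasted 16 hr before ATP read; on the % scale 0 is the no-effect control and ±100 the full control effect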); conditions: RORgamma reporter cell line viability counter screen; series mostly up to 92.2 µM
Method in brief: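 CHO RORE-LUC/TET-ROR line, 1,000 cells/well, 37 C 5% CO2 5 hr; cpd or DMSO + doxycycline induction, 16 hr. CellTiter-Glo, 30 min RT, luminescence = ATP content.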

[20] = qHTS assay for cell viability of HEK293 cells (AID 743288); conditions: ATP luminescence (CellTiter-Glo), 18 h; max response: hits give low values; further: on the % scale 0 is the no-effect control and ±100 the full control effect; nearly all actives have a fitted effect of over 50% in size
Method in brief: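 ATP luminescence (CellTiter-Glo) reports metabolically competent cell number after parental HEK293 cells, 2,000/well, were treated with DMSO-dissolved compounds for 18 h at 37 C; reagent incubation 30 min, room temperature.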

O=Cc1ccccc1
inactive: Potency [1] | outcome [2] | outcome [3] | outcome [4] | Potency [5] | Potency [6] | outcome [7] | outcome [8] | outcome [9] | outcome [10] | outcome [11] | outcome [12] | outcome [13] | outcome [14] | outcome [15] | outcome [16] | outcome [17] | Potency [18] | outcome [19] | max response [20] -12%

COC(=O)c1ccccc1C(=O)OC
inactive: Potency [1] | outcome [2] | outcome [3] | outcome [4] | Potency [5] | Potency [6] | outcome [7] | outcome [8] | outcome [9] | outcome [10] | outcome [11] | outcome [12] | outcome [13] | outcome [14] | outcome [15] | outcome [16] | outcome [17] | Potency [18] | outcome [19] | max response [20] -1.85% and 5.33%

CCOc1cc(C=O)ccc1O
inactive: Potency [1] | outcome [2] | outcome [3] | outcome [4] | Potency [5] | Potency [6] | outcome [7] | outcome [8] | outcome [9] | outcome [10] | outcome [11] | outcome [12] | outcome [13] | outcome [14] | outcome [15] | outcome [16] | outcome [17] | Potency [18] | outcome [19] | max response [20] -8.41% and -7.59%
